Results filed as inconclusive are left out. Entries that show only a call come without a potency. Activity calls are given as the source filed them. Calls come from the whole dose curve; as a rule, active = well fitted activation curve with a large enough effect; inconclusive = small, poorly fitted or top-dose-only effect; inactive = flat fitted curve, though single readings scatter.

This test in a line: qHTS for Inhibitors of Cell Surface uPA Generation: FP59 Counterscreen for Cherry-picked Compounds. Conditions: FP59 anthrax toxin cytotoxicity counterscreen, cells; series mostly up to 115 µM.
Take `CCC1(C)NC(=O)N(CC(=O)Nc2sc3c(c2C(N)=O)CCC3)C1=O` (centres undefined): the Potency entry was “inactive”.

Regarding `COc1ccccc1NS(=O)(=O)c1cc(NC(=O)CCc2nc3ccccc3c(=O)[nH]2)ccc1C`, the Potency entry was “inactive”.

For `Cc1cc(C)cc(NC(=O)COC(=O)CCn2c(C)csc2=O)c1`, the Potency result is “inactive”.

Consider `O=C(Nn1cnnc1)c1ccc(Cl)c(Cl)c1`, for which the Potency result was “inactive”. On to `O=C(Nc1ccc(Cl)cc1)Nc1nnc(-c2ccncc2)s1`, for which the Potency entry is “inactive”. To `CCCCCCCCCOC(=O)C1N2C(=O)[C@@H](NC(=O)COc3ccccc3)[C@H]2SC1(C)C` (some centres undefined) belongs “inactive”; to `CC(=O)Oc1ccc(OC(C)=O)c(SCCCCCCl)c1`, “inactive”; to `COc1cccc(CNC(=O)C2CCCN(S(=O)(=O)c3ccc4c(c3)C(C)(C)C(=O)N4C)C2)c1` (centres undefined), “inactive”. As for `Cc1ccc(-c2nc(CS(=O)(=O)CC(=O)NCc3cccc(F)c3)c(C)o2)cc1`, the Potency result is “inactive”.

For `CC1(C(=O)OCC(=O)Nc2ccc(Cl)cn2)CC1(Cl)Cl` (centres undefined), the Potency entry was “inactive”.

For the compound `CC1CCCN(C(=O)c2ccc(-c3ccccc3Cl)o2)C1` (centres undefined), the Potency result was “inactive”. As to `O=c1[nH]c2ccccc2cc1CN(CC1CCCO1)S(=O)(=O)c1ccccc1` (centres undefined), the Potency result was “inactive”.

As for `CC1=NN(C(N)=S)C(=O)C1N=Nc1ccccc1C(=O)O` (centres undefined), the Potency result is “inactive”. Take `COC(=O)[C@]1(Cc2ccccc2)N[C@H](CN(C)C(=O)c2ccccc2)[C@@H]2C(=O)N(Cc3ccccc3)C(=O)[C@@H]21`: the Potency result is “inactive”. To `COc1ccc(C(c2sc3nc(C)nn3c2O)N2CCC(C(N)=O)CC2)cc1OC` (centres undefined) belongs “inactive”. The result for `Cc1cccc(C)c1NC(=O)c1c(O)c2ccccc2[nH]c1=O` reads “inactive”; that for `COc1cccc(CN(C)C(=O)c2cc(S(=O)(=O)N3CCCC3)ccc2C)c1OC`, “inactive”. To `CN(C)C(=S)Nc1ccc(S(=O)(=O)N2CCCCC2)cc1` belongs “inactive”; to `COc1ccc(-n2nc(C(=O)Nc3cc(OC)c(OC)c(OC)c3)c3ccccc3c2=O)c(OC)c1`, “inactive”. `Cc1ccc(C23CC4CC(CC(C(=O)NN)(C4)C2)C3)cc1`: the Potency entry is “inactive”. For `Cc1nc(NC2CCCCC2)c2nnn(Cc3ccccc3Cl)c2n1`, the Potency entry is “inactive”. On to `O=C(CCCC(=O)N1CCN(c2ccccc2F)CC1)c1ccccc1`, for which the Potency entry was “inactive”. The result for `Cc1ccc(NC(=O)CC2OC(=O)c3ccccc32)cc1S(=O)(=O)N1CCOCC1` (centres undefined) reads “inactive”; that for `COc1ccc(CN2CCNC(=O)C2CC(=O)NCC2CCOCC2)cc1C` (centres undefined), “inactive”; that for `Cn1c(=O)c(=O)n(C)c2cc(S(=O)(=O)CCC(=O)Nc3ccc(F)cc3)ccc21`, “inactive”. To `CSc1ccc(CNCCCN(C)C)cc1` belongs “inactive”; to `COc1ccc(C2NC(=O)CCC2[N+](=O)[O-])c(OC)c1OC` (centres undefined), “inactive”; to `Cc1ccc(CC2CC(=O)N(c3cc(C)ccc3C)C2=O)cc1` (centres undefined), “inactive”. The result for `COC(=O)/C(C#N)=C\c1c(OC)[nH]c2ccccc12` reads “inactive”; that for `Cn1nc(C(C)(C)C)c([N+](=O)[O-])c1C(=O)N1CCOCC1`, “inactive”; that for `Cc1ccc(CN2CCN(Cc3cc4ccccc4o3)CC2CCO)cc1` (centres undefined), “inactive”. As to `CC(C)NC(=O)CN1CCC(c2nc3ccccc3[nH]2)CC1`, the Potency result is “inactive”. To `O=C(O)c1cc(N=Nc2c(O)[nH]c3ccc([N+](=O)[O-])cc23)ccc1Cl` belongs “inactive”; to `CCCCOc1ccc(S(=O)(=O)N2CCCCC2)cc1`, “inactive”; to `CCOc1ccc(NC(=S)N2CCC(c3ccc(C)cc3)C2)cc1` (centres undefined), “inactive”.

As for `COc1cccc(-n2c(SCC(=O)Nc3cc(C)on3)nc3c([nH]c4ccccc43)c2=O)c1`, the Potency result was “inactive”.

As for `O=C(NC(=O)c1ccccc1)Nc1cccc(S(=O)(=O)N2CCCCC2)c1`, the Potency result is “inactive”. Turning to `C[C@H](CO)N1C[C@H](C)[C@@H](CN(C)C(=O)Nc2ccccc2)Oc2ccc(NC(=O)Cn3cnnn3)cc2C1=O`, the Potency result was “inactive”. For the compound `CCOC(=O)C1CCN(CC(=O)Nc2cc(C)nn2-c2nc3ccccc3s2)CC1`, the Potency entry is “inactive”.
